Rows were chosen to be rich in hits. Some 1.6% of all compounds tested hit in one or more screens of this group.
KCNQ2 enhance: potentiators of rat KCNQ2 potassium channel. Potassium voltage-gated channel subfamily KQT member 2 (Rattus norvegicus), O88943. CHO-K1 KCNQ2, FluxOR thallium flux fluorescence; active compounds read high. B-score at 10 µM. actives 0.54% (n = 310,000). AID 2239, 2010;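 active means fluorescence ratio B-score at least 3 SD of library B-scores, with initial fluorescence B-score within 3 of them, cut at about 5.3 in these data; same plate scores as AID 2156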;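 further: B-score of peak minus minimum over baseline fluorescence ratio after K+ and Tl+ stimulus; positive B-score means potentiation of KCNQ2 with more thallium influx and brighter signal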
KCNQ2 inh: rat KCNQ2 potassium channel inhibitors, primary screen, cell-based, CHO-K1, FluxOR thallium flux, B-score. Potassium voltage-gated channel subfamily KQT member 2 (Rattus norvegicus), O88943. 20 min; active compounds read low. B-score at 10 µM. actives 1.1% (n = 310,000). AID 2156, 2009;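 active means fluorescence ratio B-score at most minus 3 library SDs, with starting brightness B-score within 2 library SDs, cut at about -5.5 in these data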
Kir21 conf inh: mouse Kir2.1 channel blockers, retest, confirmation, cell-based, FluxOR thallium flux, duplicate; shares compounds with KCNQ2 enhance; Kir2.1-expressing cells, FluxOR thallium flux fluorescence; active compounds read low; Tl flux remaining, % of negative control (active compounds read low), % at 10 µM; actives 41% (n = 2,300); AID 2032, 2009;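 active means Primary-screen hit whose thallium flux fell at least 3 control SD below untreated wells in both duplicates, with normal baseline fluorescence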;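 further: 0% = blank wells without stimulus and 100% = stimulated no-compound controls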
HEK293 ctr: parental HEK293 activity in Kir2.1 inhibitor counter-screen; parental HEK293 cells, FluxOR thallium flux fluorescence; 0% = unstimulated blank wells; actives 19% (n = 2,300); FluxOR signal as % of negative control (100 = no effect), % at 10 µM; shares compounds with KCNQ2 enhance; AID 2105;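 active means dye signal at least 3 control SD above or below untreated wells in both duplicates, raw fluorescence within 3, either direction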;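 further: percent is based on the flux ratio of peak minus minimum fluorescence over baseline F0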
CHO-K1 Tl ctr: nonspecific thallium flux increase in parental CHO-K1, confirmation, counter-screen for KCNQ2 potentiator project, cell-based, FluxOR thallium flux, duplicate. activity increase over 3SD of controls, % at 10 µM. actives 43% (n = 1,200). shares compounds with KCNQ2 enhance. parental CHO-K1 cells, FluxOR thallium flux fluorescence; zero = vehicle mean+3SD, 100% = vehicle-minus-blank window;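 active means signal rise of at least 3 SD above the untreated control mean, in both duplicate wells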;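 further: counter screen of KCNQ2 potentiator hits so any rise reflects channel-independent effects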
KCNQ1 sel pot: human KCNQ1 channel potentiation off-target, confirmation, selectivity assay for KCNQ2 potentiator project, cell-based, CHO, FluxOR thallium flux; shares compounds with KCNQ2 enhance; CHO KCNQ1 stable, FluxOR thallium flux fluorescence; beyond 3SD, as % of vehicle-control signal; activation over 3SD threshold, % at 10 µM; actives 28% (n = 1,200);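 active means fluorescence ratio rise of at least 3 SD of vehicle wells above their mean, in both replicate wells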;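 further: 0% = vehicle mean plus 3 SD and 100% = vehicle minus unstimulated blank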
Target sequence (P51787 whole entry, looked up): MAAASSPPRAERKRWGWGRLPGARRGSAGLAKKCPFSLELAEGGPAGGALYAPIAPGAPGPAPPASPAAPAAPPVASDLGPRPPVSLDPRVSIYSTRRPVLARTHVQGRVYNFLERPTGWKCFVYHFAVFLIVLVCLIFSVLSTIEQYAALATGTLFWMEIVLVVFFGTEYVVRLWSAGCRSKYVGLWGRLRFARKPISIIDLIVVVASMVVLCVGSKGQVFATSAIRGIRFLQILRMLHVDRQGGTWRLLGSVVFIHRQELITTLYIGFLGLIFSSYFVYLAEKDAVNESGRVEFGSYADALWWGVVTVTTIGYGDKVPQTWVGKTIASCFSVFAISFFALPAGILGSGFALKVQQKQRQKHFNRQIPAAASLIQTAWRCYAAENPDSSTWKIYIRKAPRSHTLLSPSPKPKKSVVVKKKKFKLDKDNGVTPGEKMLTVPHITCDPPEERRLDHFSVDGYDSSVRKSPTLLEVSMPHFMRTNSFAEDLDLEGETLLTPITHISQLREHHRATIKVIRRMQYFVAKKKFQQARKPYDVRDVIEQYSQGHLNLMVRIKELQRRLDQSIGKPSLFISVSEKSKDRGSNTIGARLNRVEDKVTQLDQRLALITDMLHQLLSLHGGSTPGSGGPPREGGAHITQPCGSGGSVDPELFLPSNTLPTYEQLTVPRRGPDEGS
KCNQ2 pot conf: rat KCNQ2 channel potentiators, confirmation, cell-based, CHO, FluxOR thallium flux, duplicate. shares compounds with KCNQ2 enhance. potentiation, less the hit threshold, % at 10 µM. AID 2287, 2010. actives 68% (n = 1,200). CHO-KCNQ2 cells, FluxOR thallium flux fluorescence;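 active means fluorescence ratio rising 3 SD or more over the vehicle control mean in both replicates, plus primary screen hit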;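 further: peak minus minimum thallium fluorescence divided by baseline after K/Tl stimulus; 0% = vehicle mean plus 3 SD and 100% = vehicle minus unstimulated blank difference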
Kir21 spec: mouse Kir2.1 channel activation off-target, confirmation, selectivity assay for KCNQ2 potentiator project, cell-based, HEK293, FluxOR thallium flux | shares compounds with KCNQ2 enhance | HEK293 Kir2.1, FluxOR thallium flux fluorescence | activity over 3SD threshold, % at 10 µM | actives 2% (n = 1,200) | AID 2345, 2010;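 active means fluorescence ratio rise of at least 3 SD above the vehicle-control mean, seen in both replicates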;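 further: 0% = vehicle mean plus 3 SD and 100% = vehicle minus no-stimulus blank window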
KCNQ2 W236L pot: potentiators of retigabine-insensitive KCNQ2 W236L, mechanism study for KCNQ2 potentiator project, cell-based, rat KCNQ2 W236L, CHO, automated patch clamp | current increase over 3SD of negative controls (%), active compounds read high, % at 25 µM | shares compounds with KCNQ2 enhance | automated patch clamp current | actives 10% (n = 940);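 active means current increase at least 3 SD of the untreated controls above them in both duplicate recordings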
Numbers without * were called inactive; i = inactive; · = no result given.

SMILES | KCNQ2 enhance | KCNQ2 inh | Kir21 conf inh | HEK293 ctr | others
Cc1cc(C(=O)NC2CCCCC2C)c2ccccc2n1 (centres undefined) | · | i | · | ·
O=C(NS(=O)(=O)Oc1ccccc1F)OC[C@@H]1CCCN2CCCCC12 (some centres undefined) | · | i | · | ·
O=C(COc1ccccc1)Nc1ccccc1N1CCCCC1 | · | i | · | ·
Cc1cc(C)c(S(=O)(=O)Nc2ccc(O)cc2)cc1C | 10* | i | · | · | CHO-K1 Tl ctr=-11;KCNQ1 sel pot=1.5*;KCNQ2 pot conf=40*;Kir21 spec=-81;KCNQ2 W236L pot=i
CCOC(=O)N1CCN(C(=O)CN(c2ccc(OC)cc2)S(C)(=O)=O)CC1 | 27* | i | i | i | CHO-K1 Tl ctr=15*;KCNQ1 sel pot=-12;KCNQ2 pot conf=-24;Kir21 spec=-36
CCOC(=O)c1c(C)n(C)c2ccc(OCC(O)CNC(CC)CO)cc12 (centres undefined) | 1.2 | i | · | ·
COc1cccc(OCCn2cc(C(C)=O)c3ccccc32)c1 | 0.83 | i | · | ·
Cc1ccnc(NC(=O)c2ccc(S(=O)(=O)N3CCC(C)CC3)cc2)c1 | · | i | · | ·
CCOc1cc(Br)ccc1S(=O)(=O)N1CCC(C(N)=O)CC1 | 1.1 | i | · | ·
Cc1cccc(/C=N/NC(=O)Cc2ccc(Cl)cc2)c1O | 7.2* | i | i | 69%* | CHO-K1 Tl ctr=-9;KCNQ1 sel pot=7.6*;KCNQ2 pot conf=2.5*;Kir21 spec=-25;KCNQ2 W236L pot=i
Cc1ccc2c(c1)c1c3n2CCN(C(=O)CCl)C3CCC1 (centres undefined) | · | i | i | i
COc1cc(C)ccc1OCc1cc(C(=O)NCCN2CCOCC2)no1 | · | i | · | ·
CCCN1CC=C2C(C#N)=C(N)C(C#N)(C#N)C(c3cccc(OC)c3OC)C2C1 (centres undefined) | · | i | · | ·
CCOC(=O)N1CCN(C(=O)COC(=O)c2ccc(S(=O)(=O)N(CC)CC)cc2)CC1 | 0.25 | i | · | ·
COC(=O)C1=C(C)N(Cc2ccccc2)C(=NCC(C)C)N[C@H]1c1ccccc1 | · | i | i | i
NC(=NCc1ccco1)NC(=O)c1ccc(Cl)cc1 | 7* | i | i | i | CHO-K1 Tl ctr=2.6*;KCNQ1 sel pot=-22;KCNQ2 pot conf=51*;Kir21 spec=-49;KCNQ2 W236L pot=i
OCCCn1c(C2CCCN2c2nc(-c3ccc(F)cc3)cs2)nc2cc(Cl)c(N3CCCCC3)cc21 (centres undefined) | 10* | i | i | i | CHO-K1 Tl ctr=-13;KCNQ1 sel pot=-8;KCNQ2 pot conf=55*;Kir21 spec=-25;KCNQ2 W236L pot=i
NS(=O)(=O)c1ccc(CNC(=O)NC23CC4CC(CC(C4)C2)C3)cc1 | 0.67 | i | · | ·
C=CCNC(=S)NC(=O)c1ccc(C)c(Br)c1 | 5.7* | i | i | i | CHO-K1 Tl ctr=22*;KCNQ1 sel pot=-26;KCNQ2 pot conf=-12;Kir21 spec=-40
COc1ccc(N2CCN(S(=O)(=O)CCNC(=O)c3cc(=O)c4ccccc4o3)CC2)cc1 | · | i | · | ·
Cc1c(-n2c(-c3ccccc3)nc3ccccc3c2=O)c(=O)n(-c2ccccc2)n1C | 1.9 | i | · | ·
Cc1ccc(/C=C/C(=O)c2ccc(C)cc2)cc1 | · | i | · | ·
COc1ccc2nc(SCc3ccccc3C)nc(C)c2c1 | · | i | · | ·
CC1=C(C(=O)Nc2cccc(F)c2)C(c2ccsc2)C2=C(CC(C)(C)CC2=O)N1 (centres undefined) | · | i | · | ·
Cc1ccc(NCc2ccccc2OCc2ccccc2F)cc1 | · | i | · | ·

From PubChem BioAssay
